{"source": "paper PMC4336329", "about": "(PLoS ONE, 2015)", "note": "In all, about 310,000 compounds went through this assay and about 14,000 (4.5%) showed an effect of 50% or more. Effects have a minus sign here. Many of the other results were omitted from the sample, so strong results are more common in it than they were.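 Further: peak tail current of the secondary pulse compared with the same well before compound.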", "data": [{"target": "human ether-à-go-go-related gene (hERG) potassium channel (human, UniProt Q12809)", "sequence (Q12809 whole entry, looked up)": "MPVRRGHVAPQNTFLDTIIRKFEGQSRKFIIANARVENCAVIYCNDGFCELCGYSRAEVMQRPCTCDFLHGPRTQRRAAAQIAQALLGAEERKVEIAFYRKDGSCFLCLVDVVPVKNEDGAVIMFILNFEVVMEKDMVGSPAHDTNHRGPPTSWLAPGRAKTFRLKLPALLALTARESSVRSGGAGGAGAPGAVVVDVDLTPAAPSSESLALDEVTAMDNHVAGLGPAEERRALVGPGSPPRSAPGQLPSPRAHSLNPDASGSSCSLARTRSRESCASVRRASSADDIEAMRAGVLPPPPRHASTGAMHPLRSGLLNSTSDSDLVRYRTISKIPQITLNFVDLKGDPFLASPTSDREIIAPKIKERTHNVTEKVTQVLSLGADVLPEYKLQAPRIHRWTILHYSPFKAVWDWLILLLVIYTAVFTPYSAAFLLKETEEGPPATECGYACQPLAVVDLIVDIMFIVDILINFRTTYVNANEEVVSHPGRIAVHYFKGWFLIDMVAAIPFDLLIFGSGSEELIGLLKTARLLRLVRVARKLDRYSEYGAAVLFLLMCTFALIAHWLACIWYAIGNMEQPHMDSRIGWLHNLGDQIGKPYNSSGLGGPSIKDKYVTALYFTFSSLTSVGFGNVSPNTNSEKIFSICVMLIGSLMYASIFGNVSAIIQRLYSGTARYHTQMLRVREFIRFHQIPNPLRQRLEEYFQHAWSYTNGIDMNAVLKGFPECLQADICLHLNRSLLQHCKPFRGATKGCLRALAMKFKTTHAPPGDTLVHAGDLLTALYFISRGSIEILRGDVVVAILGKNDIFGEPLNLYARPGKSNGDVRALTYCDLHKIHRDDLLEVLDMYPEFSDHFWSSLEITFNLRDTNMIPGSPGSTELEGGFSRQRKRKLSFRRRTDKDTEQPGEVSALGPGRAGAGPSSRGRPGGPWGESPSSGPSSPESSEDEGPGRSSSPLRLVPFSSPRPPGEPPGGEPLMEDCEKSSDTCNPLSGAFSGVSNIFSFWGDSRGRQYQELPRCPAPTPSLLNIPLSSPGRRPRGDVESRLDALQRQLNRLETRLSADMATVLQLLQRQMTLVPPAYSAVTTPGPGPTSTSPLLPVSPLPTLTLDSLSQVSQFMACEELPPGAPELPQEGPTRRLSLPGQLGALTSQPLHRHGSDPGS", "experiment": "primary screen, population patch clamp on CHO cells stably expressing hERG; higher = less effect of the substance", "units": {"hERG current change (%, negative = inhibition) at 10uM": "%"}, "values": [{"smiles": "CCCCCNC(=O)C(C)Sc1ccc(Cl)cc1", "note": "(stereo not shown)", "hERG current change (%, negative = inhibition) at 10uM": 10.9}, {"smiles": "CCOC(=O)N1CCC(N2Cc3cccc(C(=O)O)c3C2=O)CC1", "hERG current change (%, negative = inhibition) at 10uM": -23.6}, {"smiles": "CC(C)(C)P(=O)(c1ccncc1)N1CCCC1", "note": "(stereo not shown)", "hERG current change (%, negative = inhibition) at 10uM": 2.14}, {"smiles": "O=C(CCC1CCCN(Cc2cccc(Cl)c2)C1)NCc1ccccc1F", "note": "(stereo not shown)", "hERG current change (%, negative = inhibition) at 10uM": -50.9}, {"smiles": "CC(C)(C)[C@@H]1C=C(C(=O)N2CCN(Cc3ccc4c(c3)OCO4)CC2)O[C@H](OCc2ccc(CO)cc2)C1", "hERG current change (%, negative = inhibition) at 10uM": -35}, {"smiles": "CCn1cc(C(=O)NCC2CCCO2)c(=O)c2cc(S(=O)(=O)N3CCCCC3)ccc21", "note": "(stereo not shown)", "hERG current change (%, negative = inhibition) at 10uM": -34}, {"smiles": "CC1CCC(C(C)C)C(OC(=O)Cn2nnc3c(cnn3-c3ccccc3)c2=O)C1", "note": "(stereo not shown)", "hERG current change (%, negative = inhibition) at 10uM": 3.74}, {"smiles": "CC1=NN(C(=O)c2c(Br)cnn2C)C(O)(C(F)(F)F)C1", "note": "(stereo not shown)", "hERG current change (%, negative = inhibition) at 10uM": -24.6}, {"smiles": "COc1ccc(C(CC(=O)N2CCCC2)c2c(OC)cc(OC)c3c(-c4ccccc4)cc(=O)oc23)cc1", "note": "(stereo not shown)", "hERG current change (%, negative = inhibition) at 10uM": -5.46}, {"smiles": "COCCN1Cc2cccc(C(=O)N3CCN(c4cc(C)ccc4C)CC3)c2C1=O", "hERG current change (%, negative = inhibition) at 10uM": -16.5}, {"smiles": "O=C(Nc1ccccc1)c1ccc(Br)c(S(=O)(=O)Nc2ccccn2)c1", "hERG current change (%, negative = inhibition) at 10uM": 14.5}, {"smiles": "O=C1c2cccc3c(N4CCCCC4)ccc(c23)C(=O)N1c1cccc(O)c1", "hERG current change (%, negative = inhibition) at 10uM": 32.6}, {"smiles": "CCCCc1c(O)nc2sccn2c1=O", "hERG current change (%, negative = inhibition) at 10uM": -2}, {"smiles": "N/C(Cc1ccc([N+](=O)[O-])cc1)=N\\OC(=O)Cc1ccccc1", "hERG current change (%, negative = inhibition) at 10uM": -50.7}, {"smiles": "COc1ccc(C(=O)N2CCCCC2)cc1S(=O)(=O)Nc1cccc(C(=O)O)c1", "hERG current change (%, negative = inhibition) at 10uM": 6.94}, {"smiles": "Cc1nc(C(F)(F)F)nc(Nc2ccc(Br)cc2)c1C#N", "hERG current change (%, negative = inhibition) at 10uM": 12.2}, {"smiles": "CCCCN(CC)CCCNC(=O)c1ccc(CS(=O)(=O)c2ccccc2C)o1", "hERG current change (%, negative = inhibition) at 10uM": -35.2}, {"smiles": "CCc1sc(-c2c(C#N)c(N)nc3c2CCCCCC3)cc1[N+](=O)[O-]", "hERG current change (%, negative = inhibition) at 10uM": 14}, {"smiles": "CCOc1ccc(C(=O)NCC(=O)N2CCN(c3ccc(C(F)(F)F)cn3)CC2)cc1", "hERG current change (%, negative = inhibition) at 10uM": -7.32}, {"smiles": "CSc1ccc(CN2CCN(Cc3ccccc3)C(CCO)C2)cc1", "note": "(stereo not shown)", "hERG current change (%, negative = inhibition) at 10uM": -56.8}, {"smiles": "CCOC(=O)c1cnc(SCC(=O)Nc2ccc(NC(C)=O)c(OC)c2)nc1N", "hERG current change (%, negative = inhibition) at 10uM": 2.44}, {"smiles": "CCC(C)c1ccc(S(=O)(=O)N2CCN(c3ccccn3)CC2)cc1", "note": "(stereo not shown)", "hERG current change (%, negative = inhibition) at 10uM": 24.6}, {"smiles": "O=C(COC(=O)C12CC3CC(CC(Cl)(C3)C1)C2)Nc1ccc2[nH]c(=O)[nH]c2c1", "hERG current change (%, negative = inhibition) at 10uM": 11.5}, {"smiles": "Cc1ccccc1CN1C(=O)[C@@H]2Cc3c([nH]c4ccccc34)C(C)(C)N2C1=O", "hERG current change (%, negative = inhibition) at 10uM": 19}, {"smiles": "CCCOc1ccc(Cn2ccnc2)cc1[N+](=O)[O-]", "hERG current change (%, negative = inhibition) at 10uM": -52.3}, {"smiles": "Cc1ccccc1NS(=O)(=O)c1ccc(-c2ccc(=O)[nH]n2)o1", "hERG current change (%, negative = inhibition) at 10uM": -2.13}, {"smiles": "CN1CCC(=O)N([C@H](CN=[N+]=[N-])c2ccccc2)CC1", "hERG current change (%, negative = inhibition) at 10uM": 6.65}, {"smiles": "CC(C(=O)OCC(=O)Nc1cccc(S(=O)(=O)N(C)C)c1)N1C(=O)c2ccccc2C1=O", "note": "(stereo not shown)", "hERG current change (%, negative = inhibition) at 10uM": -82.8}, {"smiles": "CC1(c2ccccc2)NC(=O)N(CC(=O)NNC(=O)c2ccccc2)C1=O", "note": "(stereo not shown)", "hERG current change (%, negative = inhibition) at 10uM": 21.3}, {"smiles": "Cc1cc(C)cc(OCCNC(=O)CCc2ccccc2)c1", "hERG current change (%, negative = inhibition) at 10uM": 4.83}, {"smiles": "CCOC(=O)c1cc(-c2ccc(OC)cc2)n(CCC(=O)NCCN2CCC(C)CC2)c1C", "hERG current change (%, negative = inhibition) at 10uM": -52.4}, {"smiles": "COc1ccc(C(=O)NC(C)c2ccc(-n3ccnc3)cc2)cc1[N+](=O)[O-]", "note": "(stereo not shown)", "hERG current change (%, negative = inhibition) at 10uM": -77.9}, {"smiles": "O=S(=O)(c1ccc(S(=O)(=O)n2cnc3ccccc32)cc1)N1CCCCCC1", "hERG current change (%, negative = inhibition) at 10uM": 3.15}, {"smiles": "O=C(Nc1nnc(C2=COCCO2)o1)c1ccc(Br)cc1", "hERG current change (%, negative = inhibition) at 10uM": -0.63}]}]}
